Only a selection was taken, and hits are over-represented in it overall.
Dicer inh = inhibitors of human Dicer processing of pre-microRNA; Q9UPY3; cat-ELCCA pre-miR-21 Dicer processing, chemiluminescence; stronger effect = higher value; z-score at 25 µM; hit rate 6% among 47,000; in the data active = z-score above about 3, passing the limit was not always enough;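 note: plate controls were vehicle for no effect and no enzyme for full effect; higher signal means more uncleaved substrate so more Dicer inhibition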
Target sequence (Q9UPY3 whole entry, looked up): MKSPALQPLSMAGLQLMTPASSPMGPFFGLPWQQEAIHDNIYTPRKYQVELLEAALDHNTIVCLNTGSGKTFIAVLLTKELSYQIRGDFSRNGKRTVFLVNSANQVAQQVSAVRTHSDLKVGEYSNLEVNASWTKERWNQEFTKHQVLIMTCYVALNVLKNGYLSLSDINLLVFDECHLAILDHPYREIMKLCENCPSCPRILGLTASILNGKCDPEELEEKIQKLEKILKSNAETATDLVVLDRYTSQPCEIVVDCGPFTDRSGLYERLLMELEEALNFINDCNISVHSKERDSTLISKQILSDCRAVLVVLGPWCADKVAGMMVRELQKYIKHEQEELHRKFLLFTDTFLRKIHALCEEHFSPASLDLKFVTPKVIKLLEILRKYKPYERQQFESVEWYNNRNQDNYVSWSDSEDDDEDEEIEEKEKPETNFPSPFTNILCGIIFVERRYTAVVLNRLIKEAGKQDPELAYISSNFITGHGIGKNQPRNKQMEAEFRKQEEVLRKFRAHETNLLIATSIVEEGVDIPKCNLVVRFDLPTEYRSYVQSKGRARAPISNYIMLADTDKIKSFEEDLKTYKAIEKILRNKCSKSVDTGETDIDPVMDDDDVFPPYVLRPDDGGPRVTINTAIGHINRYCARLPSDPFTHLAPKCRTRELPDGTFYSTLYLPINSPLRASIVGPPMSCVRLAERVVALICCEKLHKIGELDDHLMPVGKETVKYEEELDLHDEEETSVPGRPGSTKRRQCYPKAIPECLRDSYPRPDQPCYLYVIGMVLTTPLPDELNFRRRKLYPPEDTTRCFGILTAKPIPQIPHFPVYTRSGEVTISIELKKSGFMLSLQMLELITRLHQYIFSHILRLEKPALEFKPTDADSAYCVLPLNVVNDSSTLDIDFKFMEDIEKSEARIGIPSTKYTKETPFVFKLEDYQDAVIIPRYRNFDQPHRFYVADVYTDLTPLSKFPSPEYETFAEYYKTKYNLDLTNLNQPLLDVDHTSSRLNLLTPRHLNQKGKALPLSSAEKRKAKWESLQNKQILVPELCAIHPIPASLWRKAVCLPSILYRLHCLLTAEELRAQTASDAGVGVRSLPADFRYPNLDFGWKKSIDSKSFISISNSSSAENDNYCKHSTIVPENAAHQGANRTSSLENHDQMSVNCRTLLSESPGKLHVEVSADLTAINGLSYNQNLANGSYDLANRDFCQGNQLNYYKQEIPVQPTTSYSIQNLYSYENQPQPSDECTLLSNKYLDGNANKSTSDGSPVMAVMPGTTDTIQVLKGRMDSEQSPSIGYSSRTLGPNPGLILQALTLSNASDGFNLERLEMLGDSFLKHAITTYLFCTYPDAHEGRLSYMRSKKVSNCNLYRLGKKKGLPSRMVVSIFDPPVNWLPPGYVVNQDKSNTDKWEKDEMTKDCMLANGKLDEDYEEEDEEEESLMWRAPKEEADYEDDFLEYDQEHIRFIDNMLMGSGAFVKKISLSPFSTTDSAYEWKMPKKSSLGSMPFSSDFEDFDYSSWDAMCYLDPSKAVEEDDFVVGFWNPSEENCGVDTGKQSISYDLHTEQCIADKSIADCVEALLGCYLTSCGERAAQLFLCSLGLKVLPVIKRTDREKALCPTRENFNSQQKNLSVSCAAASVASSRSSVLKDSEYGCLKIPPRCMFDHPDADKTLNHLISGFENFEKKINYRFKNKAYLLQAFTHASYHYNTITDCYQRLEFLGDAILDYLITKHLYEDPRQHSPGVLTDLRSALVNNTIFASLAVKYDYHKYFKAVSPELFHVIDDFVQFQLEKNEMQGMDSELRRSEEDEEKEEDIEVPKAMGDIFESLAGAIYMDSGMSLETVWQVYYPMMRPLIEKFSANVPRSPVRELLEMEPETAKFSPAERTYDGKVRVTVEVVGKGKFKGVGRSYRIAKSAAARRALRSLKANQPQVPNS
Numbers without * were called inactive.

SMILES	Dicer inh
Nc1ncnc2nc(SCc3ccc4nsnc4c3)[nH]c12	-2
COc1ccc(OC)c(C(=O)c2coc3ccc(O)c(CN(C)C)c23)c1	0.83
CC(C)C12CN3CC(C(C)C)(CN(C1)C3c1ccc(N(C)C)cc1)C2=O (configuration not stated)	-0.83
COc1cc(C(F)(F)F)cc(C(F)(F)F)c1C(=O)NCc1cccs1	0.18
Cc1ccc(C(C)NC(=O)C(=O)Nc2cccc(C(F)(F)F)c2)c(C)c1 (configuration not stated)	-2
Cn1nc(-c2ccccc2)c(C#N)c1S(C)(=O)=O	3.2*
Cc1ccccc1CN1C(=O)C(O)(c2c(C)[nH]c3ccccc23)c2ccccc21 (configuration not stated)	0.92
COc1cc2nc(N3CCN(C(=O)c4ccco4)CC3)nc(N)c2cc1OC	0.19
O=[N+]([O-])c1ccc(CSc2nnc(-n3cccc3)s2)cc1	11
CCn1nc(C)cc1-c1n[nH]c(=S)n1-c1cccc(C(F)(F)F)c1	-0.19
O=C(c1ccc(N2CCOCC2)nc1)N1CCOCC1	0.43
O=C(Cc1c(F)cccc1Cl)NC(=O)Nc1ccc(F)c(Cl)c1	3.9*
CCOC(=O)c1c(NC(=O)COc2ccccc2)sc2c1CCC2	0.34
CN(C)C(=S)SCC(=O)c1ccc(Cl)cc1	4.9*
Cc1cccc(Cn2nc(C(C)(C)C)cc2-c2n[nH]c(=S)o2)c1	2.3
O=C1c2oc3ccccc3c(=O)c2C(c2ccc(O)cc2)N1c1nncs1 (configuration not stated)	-1.4
COC(=O)c1cnc(Sc2ccccn2)nc1C(F)(F)F	-1.4
CCOc1cc(-c2ccc(OC)cc2)cc(=O)c2c(C)oc(C)c12	-0.25
Cc1nnc(N2C(=O)c3oc4ccccc4c(=O)c3C2c2ccccc2)s1 (configuration not stated)	-0.53
O=S(=O)(c1ccc(F)cc1)N(Cc1ccc2c(c1)OCO2)c1ccc(F)cc1	-0.99
CC(C)CSc1nnc2sc3ccccc3n12	-1.1
O=C(O)CCC(=O)N1c2ccccc2NC2=C(C(=O)CC(c3ccccc3)C2)C1c1cccc(F)c1 (configuration not stated)	-1.1
CCN(CC)c1ccc(C2C(C#N)=C(C)NC3=C2C(=O)CC(C)(C)C3)cc1 (configuration not stated)	-0.42
CCn1c(N2CCCCC2)nc2c1c(=O)[nH]c(=O)n2C	0.06
O=C(O)/C=C/c1ccc(O)c(O)c1	0.75
SMILES	Dicer inh
CCCCOC(=O)NC(Nc1ccc(OC)cc1)(C(F)(F)F)C(F)(F)F	-1.3
COc1ccc(N2C(=O)CC(N3CCN(CCO)CC3)C2=O)cc1 (configuration not stated)	-1
Cn1c(-c2ccc(Br)cc2)cnc1NCc1ccc(F)cc1	3.1*
Cc1ccc2nc(C)cc(NCCO)c2c1	-1.1
CN(/N=C/c1ccc(O)cc1O)c1ncc(Cl)cc1C(F)(F)F	12*
CC1=CC(C)C2(CO)COC(c3cccnc3)C1C2C (configuration not stated)	0.1
CC1CCCC(C)N1C(=O)Cn1cc(C(=O)C2CCCCC2)c2ccccc21 (configuration not stated)	-4.1
CC(C)CC1Oc2ccccc2C2CC(c3ccccc3O)=NN12 (configuration not stated)	5.3*
CNc1ccc(Br)cc1C(O)c1ccccc1 (configuration not stated)	3.4*
Clc1ccc(Nc2nc(-c3ccncc3)cs2)cc1	5.6*
Cc1onc(-c2c(Cl)cccc2Cl)c1C(=O)Oc1cccc2cccnc12	1.1
CCCc1nccn1S(=O)(=O)c1cc(F)ccc1OC	-0.53
CCN(CC)C(=O)c1sc(NC(=O)c2cc(-c3ccc(C)o3)nc3ccccc23)c(C(N)=O)c1C	-1.4
CCCS(=O)(=O)C/C(N)=N/OC(=O)Nc1ccc(Cl)cc1	2.8
Cc1ccc2ccc(C(Nc3ccccn3)c3cccc(Br)c3)c(O)c2n1 (configuration not stated)	-0.92
COc1ccc(/C=C/c2nn3c(Cc4ccc(OC)cc4)nnc3s2)cc1	4.7*
Cc1ccc(C)c(CNC(=O)c2nc3c(nnn3CC3CCCO3)c(=O)[nH]2)c1 (configuration not stated)	2.1
Cc1ccc(C(=O)NCC(=O)O)cc1[N+](=O)[O-]	-1.6
O=C(O)c1cc2cc(OCc3ccccc3)ccc2[nH]1	-0.97
CC1=C(C(=O)Nc2ccc(F)cc2)SCCO1	1
NC(=Nc1ccccc1)SCc1ccc([N+](=O)[O-])cc1	-1.4
CSc1nnc2c(n1)OC(c1ccccc1)Nc1ccc(Br)cc1-2 (configuration not stated)	0.93
COc1nccnc1NS(=O)(=O)c1ccc(NCc2cc(Cl)ccc2O)cc1	3.7*
Cc1oc2ccc(OC(=O)N3CCOCC3)cc2c1C(=O)OC(C)C	-0.19
Cc1ccc(CNc2nc3ccccc3n2CCN2CCOCC2)cc1	1.6
SMILES	Dicer inh
CSc1nnc(-c2csc(S(=O)(=O)Nc3cccc(Cl)c3)c2)n1C	1.9
COc1ccc(NC(=O)CSCC(=O)O)cc1OC	-1.7
Cc1nn(-c2ccccc2)nc1C(=O)ONC(=O)c1ccco1	2.5
CCc1sc(-c2c(C#N)c(N)nc3c2CCCC3)cc1Br	0.48
O=C(Nc1ccc(Cl)cc1)Nc1nc(-c2cc(Cl)c(Cl)s2)cs1	1.5
Nc1ccc(CCc2nc3ccccc3[nH]2)cc1	6.5*
C=C(C)Cn1c(C2CC(=O)N(c3ccc(OCC)cc3)C2)nc2ccccc21 (configuration not stated)	2.2
CC(C)N1CN(CCc2ccccc2)c2nc3ccccc3n2C1	-0.22
CCOC(=O)c1ccc(Oc2nc(NC)nc(SC)n2)cc1	5.6*
O=C(CSC(=S)NNc1ccccc1)c1cccc([N+](=O)[O-])c1	-1.1
CCOC(=O)c1[nH]c(C)c(CC)c1C	4.3*
CSc1nnc2c(n1)OC(c1ccc(Cl)cc1)N(C(C)=O)c1ccccc1-2 (configuration not stated)	1.6
COc1ccc(C(C)=O)c(OCc2ccccc2)c1	-0.82
Nc1nc(SCCCC(=O)NCCO)nc2sc3c(c12)CCCC3	5.5*
Cc1ccc(-c2nc(=O)c3ccccc3o2)cc1	1.6
CNC(=S)NNC(=O)c1ccc(C(F)(F)F)cn1	1.9
Nc1nnc(Sc2nc3c(Cl)cc(Cl)cc3s2)s1	-4.2
CCOc1cc(C(Nc2cc(C)ccn2)c2ccc3cccnc3c2O)ccc1O (configuration not stated)	14*
COc1cc(C2C3=C(CCCC3=O)N(C)C3=C2C(=O)CCC3)ccc1O	-0.05
CCOC(=O)C(=O)Nc1sc2c(c1C(=O)OCC)CC(C)(C)OC2	4.8*
O=C1c2ccccc2-c2cccc(C(=O)N3CCCCC3)c21	-1.2
NC(=O)c1ccc(-c2ccnc(-c3ccc(Br)s3)n2)cc1	2.6
CCOc1ccccc1N1C(=O)C2C(c3ccc(C)cc3)OC3(C(=O)c4ccccc4C3=O)C2C1=O (configuration not stated)	-1.8
O=C(c1cc2n(n1)C(C(F)(F)F)CC(c1ccco1)N2)N1CCCCC1 (configuration not stated)	-0.66
O=C(Nc1ccc(F)cc1)N1CCN(c2ccccc2F)CC1	0.41

Screening data deposited in PubChem BioAssay by Center for Chemical Genomics, University of Michigan.
